Screening data from PubChem.
MEKK2 WT-MEK5 = raises or lowers MEK5 binding to wildtype human MEKK2 PB1 domain | Q9Y2U5 | bead flow cytometry, Alexa488-MEK5 binding to MEKK2 WT; actives lie on both sides | binding response (% of control), % at 10 µM | 290,000 compounds, 1.1% hits; in the data active means binding response below about 67% or above about 130%
MEKK2 mut-MEK5 = signal of MEK5 binding to mutant human MEKK2 PB1 domain; bead flow cytometry, Alexa488-MEK5 binding to MEKK2 mutant; percent response, % at 10 µM; 290,000 compounds, 0.35% hits; in the data active means percent response above about 24%, passing the limit was not always enough
GRK2 aptamer HTS = inhibitors of human GRK2 displacing RNA aptamer. bead flow cytometry, FAM-aptamer displacement from GRK2. inhibition of aptamer binding, % at 10 µM. 330,000 compounds, 0.59% hits. AID 488847;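 active means inhibition of aptamer binding above 40%, roughly 3 SD of noise, on plates passing a quality check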;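 further: median bead fluorescence of bound FAM aptamer so fluorescent compounds give negative values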
MEKK3 PB1 HTS = raises or lowers MEK5 binding to the human MEKK3 PB1 domain. Q99759. bead-based flow cytometry, Alexa488-MEK5 binding to MEKK3; actives lie on both sides; 0 = blocked by unlabeled MEK5, 100 = vehicle. binding response (% of control), % at 10 µM. 290,000 compounds, 1.4% hits. AID 1529;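 active means binding response more than 3 SD above or below the average of its plate-row segment, actives on both sides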;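 further: Alexa488 bead fluorescence after subtracting the streptavidin-only scavenger bead signal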
GRK2 inh confirm = confirmation of human GRK2 inhibitors displacing RNA aptamer. shares compounds with GRK2 aptamer HTS. bead-bound GRK2, FAM-aptamer displacement, flow cytometry. aptamer displacement, % at 10 µM. 2,000 compounds, 4% hits. AID 504451;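 active means aptamer displacement above 40%, near three times the noise of non-fluorescent compounds, on plates passing quality checks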;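 further: negative values mostly reflect intrinsic compound fluorescence rather than true enhancement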
Aptamer quench SP = counter-screen for GRK2 aptamer inhibitors: fluorescent aptamer quenchers | Carboxyfluorescein RNA aptamer on beads, flow cytometry quenching; hits give low values | shares compounds with GRK2 aptamer HTS | 2,000 tested, under 10 active | fluorescence response (% of DMSO), % at 10 µM;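 active means compounds that quench the bead-bound fluorescent RNA probe, cutting fluorescence to under half of the solvent control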;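 further: counterscreen run without GRK2 so only probe quenching by compound is measured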
GRK2 CP2 = human GRK2 inhibition confirmation, cherry pick 2. inhibition of aptamer binding, % at 10 µM. bead-bound GRK2, FAM-aptamer displacement, flow cytometry. 360 tested, under 10 active. shares compounds with GRK2 aptamer HTS. AID 504782;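 active means inhibition of aptamer binding above 40%, about triple the noise seen with nonglowing compounds, on plates passing quality control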;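 further: negative values mostly come from compounds that fluoresce themselves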
FAM quench SP = aptamer fluorescence quenching in GRK2 counter-screen | shares compounds with GRK2 aptamer HTS | carboxyfluorescein RNA aptamer beads, flow cytometry quenching; hits give low values | fluorescence response vs DMSO, % at 10 µM | 360 tested, under 10 active;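 active means response vs DMSO under 50%, meaning signal dropped by over half, treated as fluorescence quencher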;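 further: labelled aptamer on streptavidin beads without GRK2 as a quench counter-screen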
A number is an active result; . = inactive; / = not tested or not shown. This is a sample that favours compounds with a hit; in the whole collection about 2.5% have one here.

SMILES	MEKK2 WT-MEK5	MEKK2 mut-MEK5	GRK2 aptamer HTS	MEKK3 PB1 HTS	GRK2 inh confirm	Aptamer quench SP	others
NS(=O)(=O)c1cc(C(=O)OCC(=O)N2CCOCC2)ccc1Cl	.	.	.	.	/	/
CCN(CC)c1ccc(NC(=O)Cn2nnc(-c3cccc(OC)c3OC)n2)c(C)c1	.	.	95	.	.	.
Cc1sc2nc(CN(Cc3ccccc3)C(=O)NC3CCCCC3)[nH]c(=O)c2c1C	.	.	.	.	.	.
Cc1ccc(-c2csc3ncn(CC#N)c(=O)c23)cc1	.	.	.	.	/	/
O=C(O)C1Nc2c(Cl)cc(Cl)c(Cl)c2C2C=CCC12 (stereo not given)	.	.	59	.	.	.
CCN(CC)CCNC(=O)c1cn(-c2ccccc2)nc1-c1cccs1	/	/	.	/	/	/
CC(C)[C@H](NS(=O)(=O)c1cccc(C(F)(F)F)c1)C(=O)OCC(N)=O	.	.	.	.	/	/
O=C1CC(NS(=O)(=O)c2cc(F)ccc2F)CN1c1ccc2c(c1)OCCO2 (stereo not given)	/	/	.	/	/	/
CCn1c(/C=C/N(C(C)=O)c2ccccc2)[n+](CC)c2ccc(Cl)cc21	.	.	.	.	/	/
CCOc1ccccc1C1C(C#N)=C(N)Oc2cc(N)ccc21 (stereo not given)	.	.	97.0	.	.	.
CCOC(=O)c1c(CSc2nc(C)cc(C)c2C#N)n(C)c2cc(Br)c(OC(C)=O)cc12	.	.	.	.	/	/
COc1cc(OCc2ccccc2)c(C(=O)/C=C/c2ccc3c(c2)OCO3)c(OC)c1OC	/	/	.	/	/	/
Cc1sc2ncnc(NCCCO)c2c1C	.	.	.	.	.	.
O=C(NCc1ccc2c(c1)OCO2)c1cc2ncc(Br)cn2n1	.	.	.	.	.	.
O=c1[nH]c2ccccc2nc1/C=C/c1ccccc1	.	.	52.0	.	.	.
NS(=O)(=O)c1cc(C(=O)NC2CCSc3ccccc32)ccc1Cl (stereo not given)	.	.	51	.	.	.
COC(=O)c1ccc(S(=O)(=O)NCc2ccco2)o1	.	.	47	.	.	.
CCN(C(=O)CN1CCc2ccccc21)c1c(N)n(Cc2ccccc2)c(=O)[nH]c1=O	.	.	.	.	.	.
O=C(C[n+]1cccc(C(=O)N/N=C/c2ccc(Br)cc2)c1)c1ccccc1	/	/	89	/	.	.
CCN1CCN(C(=O)CCCCCn2c(=O)[nH]c3cc(C(=O)OC)ccc3c2=O)CC1	.	.	.	.	/	/
O=C(c1ccc(Cl)c(S(=O)(=O)NCc2ccccc2)c1)N1CCN(c2ccccn2)CC1	.	.	.	.	.	.
COc1cc(/C=C/C(=O)NCC2CCCCC2)cc(OC)c1OC	.	.	63	.	.	.
O=C(O)c1ccc2c(c1)[C@@H]1C=CC[C@@H]1[C@H](c1ccccn1)N2	.	.	42.0	.	.	.
CC1(C)N=C(SCC(=O)Nc2ccc(Cl)cc2)C(c2ccc(Cl)cc2)=N1	.	.	.	.	.	.
COc1cc(C)c2c(c1C=O)Oc1c(c(C)c(O)c3c1C(O)OC3=O)OC2=O (stereo not given)	.	.	66	.	.	.
COCCNC(=O)c1c[nH]c2ccc(S(=O)(=O)Nc3ccccc3F)cc2c1=O	.	.	70.0	.	.	.
